Read-out in assay [1]: TIMP metallopeptidase inhibitor 1 (TIMP1), TIMP1 (gene 7076)
The experiment in a line: BSK_hDFCGF_TIMP1: BioMAP Diversity Plus: hDFCGF Assay for TIMP metallopeptidase inhibitor 1 (TIMP1) Biomarker Activity (AID 2283062). To be noted: primary human foreskin fibroblasts; actives raise or lower the signal. The procedure, abridged:
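Primary human foreskin fibroblasts in the hDFCGF system were dosed with compound for 24 h, then TIMP-1 was measured by ELISA. Activity was fitted bidirectionally relative to DMSO control; parallel SRB staining assessed cytotoxicity.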

Read-out in assay [2]: Monokine induced gamma interferon (MIG), CXCL9 (gene 4283)
Put plainly: BSK_hDFCGF_MIG: BioMAP Diversity Plus: hDFCGF Assay for Monokine induced gamma interferon (MIG) Biomarker Activity (AID 2283063). The following applies: primary human foreskin fibroblasts; actives raise or lower the signal. The procedure, abridged:
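ELISA read-out of MIG from primary human dermal fibroblasts 24 h post-dosing. Gain or loss of signal fitted bidirectionally, DMSO as baseline.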

Read-out in assay [3]: Matrix Metallopeptidase 1 (MMP1), MMP1 (gene 4312)
Put plainly: BSK_hDFCGF_MMP1: BioMAP Diversity Plus: hDFCGF Assay for Matrix Metallopeptidase 1 (MMP1) Biomarker Activity (AID 2283064). To be noted: primary human foreskin fibroblasts; actives raise or lower the signal. In a few lines:
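hDFCGF primary fibroblasts (human foreskin); chemical added; 24 h; MMP1 by ELISA; bidirectional fit vs DMSO.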

Read-out in assay [4]: Vascular cell adhesion molecule 1 (VCAM1), VCAM1 (gene 7412)
Put plainly: BSK_hDFCGF_VCAM1: BioMAP Diversity Plus: hDFCGF Assay for Vascular cell adhesion molecule 1 (VCAM1) Biomarker Activity (AID 2283065).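 For AC50: VCAM-1 protein level quantified by ELISA after 24 h chemical exposure.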 To be noted: primary human foreskin fibroblasts; actives raise or lower the signal. In a few lines: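 Primary human foreskin fibroblasts (hDFCGF system) were dosed with chemical and VCAM-1 was measured by ELISA 24 h later. Bidirectional curve fitting used DMSO as negative control and activity baseline.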

Read-out in assay [5]: Plasminogen activator inhibitor-1 (PAI1), SERPINE1 (gene 5054)
Put plainly: BSK_hDFCGF_PAI1: BioMAP Diversity Plus: hDFCGF Assay for Plasminogen activator inhibitor-1 (PAI1) Biomarker Activity (AID 2283066). To be noted: primary human foreskin fibroblasts; actives raise or lower the signal. The procedure, abridged: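 PAI-1 levels, determined by ELISA, served as the endpoint in human foreskin fibroblast cultures exposed to compound for 24 h, with DMSO as baseline.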

Read-out in assay [6]: Intercellular Adhesion Molecule 1 (ICAM1), ICAM1 (gene 3383)
Put plainly: BSK_KF3CT_ICAM1: BioMAP Diversity Plus: KF3CT Assay for Intercellular Adhesion Molecule 1 (ICAM1) Biomarker Activity (AID 2283067). The following applies: primary human keratinocytes with fibroblasts; actives raise or lower the signal. The procedure, abridged:
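Human keratinocyte plus foreskin fibroblast primary co-culture was exposed to chemical for 24 h. ICAM-1 was then quantified by ELISA, and the data were fit bidirectionally against DMSO as the negative control and baseline.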

Read-out in assay [7]: Interferon-gamma inducible Protein 10 (IP10), CXCL10 (gene 3627)
The experiment in a line: BSK_KF3CT_IP10: BioMAP Diversity Plus: KF3CT Assay for Interferon-gamma inducible Protein 10 (IP10) Biomarker Activity (AID 2283068). The following applies: primary human keratinocytes with fibroblasts; actives raise or lower the signal. The procedure, abridged: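 ELISA read-out of IP-10 after 24 h chemical dosing of human skin primary co-culture (keratinocytes, foreskin fibroblasts). Gain or loss of signal relative to DMSO, bidirectional curve fit.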

Assay [8] can be described thus: BSK_KF3CT_SRB: Viability Assessment in the BioMAP Diversity Plus: KF3CT Assay (AID 2283069).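 Note: total protein by sulforhodamine B staining as a cytotoxicity measure; read 24 h after compound addition; fitted for both signal gain and loss against DMSO baseline.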 The following applies: primary human keratinocytes with fibroblasts. In a few lines:
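Keratinocytes co-cultured with foreskin fibroblasts (human primary); chemical added, 24 h; fix 10% TCA, stain 0.1% SRB, A560. Bidirectional fit vs DMSO.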

Read-out in assay [9]: Interleukin-1 alpha (IL1a), IL1A (gene 3552)
The experiment in a line: BSK_KF3CT_IL1a: BioMAP Diversity Plus: KF3CT Assay for Interleukin-1 alpha (IL1a) Biomarker Activity (AID 2283070). To be noted: primary human keratinocytes with fibroblasts; actives raise or lower the signal. The procedure, abridged:
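Chemicals were dosed onto co-cultured human keratinocytes and foreskin fibroblasts, IL-1a was quantified by ELISA at 24 h, and activity was fitted in both directions relative to DMSO controls.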

Read-out in assay [10]: TIMP metallopeptidase inhibitor 2 (TIMP2), TIMP2 (gene 7077)
The experiment in a line: BSK_KF3CT_TIMP2: BioMAP Diversity Plus: KF3CT Assay for TIMP metallopeptidase inhibitor 2 (TIMP2) Biomarker Activity (AID 2283071). The following applies: primary human keratinocytes with fibroblasts; actives raise or lower the signal. In a few lines: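 Keratinocyte–fibroblast co-culture, 24 h exposure; TIMP-2 ELISA, DMSO-normalised bidirectional fit. Parallel SRB (0.1%, TCA-fixed, 560 nm) total-protein staining gauges cytotoxicity.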

Read-out in assay [11]: Transforming growth factor beta 1 (TGFb1), TGFB1 (gene 7040)
Put plainly: BSK_KF3CT_TGFb1: BioMAP Diversity Plus: KF3CT Assay for Transforming growth factor beta 1 (TGFb1) Biomarker Activity (AID 2283072). To be noted: primary human keratinocytes with fibroblasts; actives raise or lower the signal. The procedure, abridged: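 Signal changes in either direction, relative to DMSO, define activity here. TGF-b1 is read by ELISA from a human keratinocyte-fibroblast co-culture 24 h post-dose.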

Read-out in assay [12]: C-C motif chemokine 2 (Homo sapiens) (UniProt P13500)
Put plainly: BSK_KF3CT_MCP1: BioMAP Diversity Plus: KF3CT Assay for Monocyte Chemoattractant Protein 1 (MCP1/CCL2) Biomarker Activity (AID 2283073). The following applies: primary human keratinocytes with fibroblasts; actives raise or lower the signal. In a few lines: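 Human keratinocyte plus foreskin fibroblast primary co-culture exposed to chemical for 24 h. MCP-1 levels measured by ELISA. Bidirectional curve fitting relative to DMSO negative control as baseline.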

Read-out in assay [13]: Matrix Metallopeptidase 9 (MMP9), MMP9 (gene 4318)
The experiment in a line: BSK_KF3CT_MMP9: BioMAP Diversity Plus: KF3CT Assay for Matrix Metallopeptidase 9 (MMP9) Biomarker Activity (AID 2283074).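 For AC50: MMP9 protein level quantified by ELISA in the co-culture.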 To be noted: primary human keratinocytes with fibroblasts; actives raise or lower the signal. The procedure, abridged: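 Human keratinocyte/foreskin fibroblast co-culture; compound added; 24 h; MMP-9 by ELISA; bidirectional fit vs DMSO baseline.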

Read-out in assay [14]: urokinase plasminogen activator (uPA), PLAU (gene 5328)
Put plainly: BSK_KF3CT_uPA: BioMAP Diversity Plus: KF3CT Assay for urokinase plasminogen activator (uPA) Biomarker Activity (AID 2283075). To be noted: primary human keratinocytes with fibroblasts; actives raise or lower the signal. In a few lines:
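ELISA readout of uPA, analyzed for signal gain or loss relative to DMSO, from a human primary keratinocyte–foreskin fibroblast co-culture measured 24 h after chemical treatment.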

Read-out in assay [15]: CD40, CD40 (gene 958)
The experiment in a line: BSK_LPS_CD40: BioMAP Diversity Plus: LPS Assay for CD40 Biomarker Activity (AID 2283076). To be noted: primary human HUVEC with PBMC; actives raise or lower the signal. The procedure, abridged: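 Primary human umbilical vein endothelial cells co-cultured with peripheral blood mononuclear cells, LPS-stimulated, were dosed with chemical and read 24 h later. CD40 levels were measured by ELISA and fitted bidirectionally against DMSO as negative control and baseline.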

Read-out in assay [16]: E-selectin (Homo sapiens) (UniProt P16581)
The experiment in a line: BSK_LPS_Eselectin: BioMAP Diversity Plus: LPS Assay for Eselectin Biomarker Activity (AID 2283077). To be noted: primary human HUVEC with PBMC; actives raise or lower the signal. The procedure, abridged:
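Human umbilical vein endothelial cells co-cultured with peripheral blood mononuclear cells under LPS stimulation; E-selectin measured by ELISA 24 h after chemical dosing. Activity fitted bidirectionally against DMSO as negative control and baseline.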

Read-out in assay [17]: Interleukin-8 (IL8), CXCL8 (gene 3576)
Put plainly: BSK_LPS_IL8: BioMAP Diversity Plus: LPS Assay for Interleukin-8 (IL8) Biomarker Activity (AID 2283078). To be noted: primary human HUVEC with PBMC; actives raise or lower the signal. The procedure, abridged:
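Human umbilical vein endothelial cells co-cultured with PBMC were stimulated with LPS; IL-8 levels were measured by ELISA 24 h after chemical dosing. Activity was fitted bidirectionally against DMSO as negative control and baseline.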

Assay [18] is described as follows: BSK_LPS_SRB: Viability Assessment in the BioMAP Diversity Plus: LPS Assay (AID 2283079).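 Note: total protein by sulforhodamine B absorbance as a cytotoxicity measure; measured one day after compound addition; fitted in both directions against DMSO so loss or gain of signal counts.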 To be noted: primary human HUVEC with PBMC. The procedure, abridged: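 Human umbilical vein endothelial cells co-cultured with PBMC (LPS system) were dosed for 24 h. Total protein was stained with 0.1% sulforhodamine B after 10% TCA fixation, read at 560 nm, and fitted bidirectionally against DMSO baseline.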

Read-out in assay [19]: Interleukin-1 alpha (IL1a), IL1A (gene 3552)
The experiment in a line: BSK_LPS_IL1a: BioMAP Diversity Plus: LPS Assay for Interleukin-1 alpha (IL1a) Biomarker Activity (AID 2283080). To be noted: primary human HUVEC with PBMC; actives raise or lower the signal. In a few lines: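 Human umbilical vein endothelial cells co-cultured with peripheral blood mononuclear cells were LPS-stimulated and exposed to test chemicals for 24 h. IL-1 alpha was quantified by ELISA, with bidirectional curve fitting against DMSO as the negative control and baseline.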

Read-out in assay [20]: Monocyte Chemoattractant Protein-1 (MCP1), CCL2 (gene 6347)
The experiment in a line: BSK_LPS_MCP1: BioMAP Diversity Plus: LPS Assay for Monocyte Chemoattractant Protein-1 (MCP1) Biomarker Activity (AID 2283081).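 For AC50: co-culture stimulated with LPS; secreted MCP-1 protein quantified by ELISA in culture supernatant.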 To be noted: primary human HUVEC with PBMC; actives raise or lower the signal. The procedure, abridged: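 HUVEC plus PBMC co-culture (human primary cells, LPS system) exposed to test chemical for 24 h; MCP-1 measured by ELISA. Bidirectional curve fitting against DMSO baseline; parallel SRB total-protein staining flags overt cytotoxicity.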

Calls of active or inactive are those of the source. Rule for the calls: active = hit-call score of the fitted dose curve at least 0.9, where 1 is the maximum; inactive = score below 0.9.

Chain of E-selectin (Homo sapiens) (P16581 whole entry, looked up): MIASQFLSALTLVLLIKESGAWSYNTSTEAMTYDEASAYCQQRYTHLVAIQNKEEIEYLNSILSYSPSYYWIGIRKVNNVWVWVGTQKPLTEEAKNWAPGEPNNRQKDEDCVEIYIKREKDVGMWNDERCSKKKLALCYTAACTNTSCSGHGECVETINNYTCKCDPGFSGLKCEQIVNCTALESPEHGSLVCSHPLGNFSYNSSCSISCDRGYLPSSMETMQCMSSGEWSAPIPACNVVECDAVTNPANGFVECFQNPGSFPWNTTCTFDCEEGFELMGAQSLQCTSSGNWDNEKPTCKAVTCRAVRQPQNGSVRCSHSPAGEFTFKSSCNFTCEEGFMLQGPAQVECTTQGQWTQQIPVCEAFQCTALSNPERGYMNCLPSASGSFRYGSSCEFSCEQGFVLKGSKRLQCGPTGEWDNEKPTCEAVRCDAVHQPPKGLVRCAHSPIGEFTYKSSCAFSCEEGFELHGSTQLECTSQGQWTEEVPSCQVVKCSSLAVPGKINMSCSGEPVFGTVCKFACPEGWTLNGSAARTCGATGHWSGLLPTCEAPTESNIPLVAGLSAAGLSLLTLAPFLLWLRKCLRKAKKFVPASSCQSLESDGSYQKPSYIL

Turning to `c1ccc2ccccc2c1`, the outcome in assay [1], in [2], in assay [3], in assay [4], in [5] and in assay [6] was inactive. The outcome in assay [7], in assay [8], in assay [9], in assay [10], in [11] and in assay [12] was inactive. The result in assay [13], in assay [14], in [15], in [16], in [17] and in assay [18] was inactive. The result in assay [19] and in [20] was inactive.

In the case of `CC/C(=C(/CC)c1ccc(O)cc1)c1ccc(O)cc1`, the AC50 in assay [1] was 33.4 µM (active); in [2] it was 28.1 µM (active); in assay [3], 28.6 µM (active); in assay [4], 13.6 µM (active); in [5] it was 20 µM (active); in assay [6] it was 31.8 µM (active). Moreover, the half-maximal activity concentration (AC50) in assay [7] was 17.7 µM (active); in [8], 25.3 µM (active); in assay [9], 28 µM (active); in assay [10], 29.1 µM (active); in assay [11] it was 5.87 µM (active); in assay [12] it was 11.2 µM (active). The concentration at half-maximal activity (AC50) in assay [13] is 12.3 µM (active); in [14] it was 29.3 µM (active); in [15] it was 20 µM (active); in [16], 30.3 µM (active); in assay [17] it was 37 µM (active); in assay [18], 25.4 µM (active). For the same compound, the AC50 is 29.7 µM (active) in [19] and 33.9 µM (active) in assay [20].

On to `CCN(Cc1cccc(S(=O)(=O)O)c1)c1ccc(C(=C2C=CC(=[N+](CC)Cc3cccc(S(=O)(=O)O)c3)C=C2)c2ccccc2S(=O)(=O)[O-])cc1`, for which the outcome in [1], in [2], in assay [3], in assay [4], in assay [5] and in assay [6] was inactive. Moreover, the outcome in [7], in assay [8], in assay [9], in [10], in assay [11] and in [12] was inactive. The outcome in [13], in assay [14], in assay [15], in assay [16], in [17] and in assay [18] was inactive. Further, the result in assay [19] and in assay [20] was inactive.

Regarding `O=C1CCC(C2CCCCC2)CC1`, the concentration at half-maximal activity (AC50) in assay [1] was 32.7 µM (active); in assay [3], 33.3 µM (active); in assay [4], 31.6 µM (active); in [5], 31.7 µM (active); in [7], 31.5 µM (active); in [12], 29.6 µM (active). The concentration at half-maximal activity (AC50) in assay [13] was 31.8 µM (active). The outcome in [2], in assay [6], in assay [8], in [9], in assay [10] and in assay [11] was inactive. The result in assay [14], in [15], in assay [16], in assay [17], in assay [18] and in assay [20] was inactive.

With `Cc1cn([C@H]2C[C@H](N=[N+]=[N-])[C@@H](CO)O2)c(=O)[nH]c1=O`, the result in [1], in [2], in assay [3], in [4], in [5] and in [6] was inactive. Besides, the result in assay [7], in assay [8], in assay [9], in [10], in assay [11] and in assay [12] was inactive. Also, the outcome in assay [13], in assay [15], in [16], in assay [17], in assay [18] and in assay [19] was inactive. For the same compound, the outcome in [20] was inactive.

Take `CCCCCCCCOc1ccc(C(=O)c2ccccc2)c(O)c1`: the result in [1], in assay [2], in [3], in [4], in assay [5] and in assay [6] was inactive. Further, the outcome in assay [7], in [8], in [9], in assay [10], in [11] and in [12] was inactive. The outcome in assay [13], in assay [16], in [17], in assay [18], in [19] and in [20] was inactive. Besides, the half-maximal activity concentration (AC50) in assay [15] is 25.3 µM (active).

Broadly, the AC50 is the midpoint of the concentration-response curve, whichever way the signal moves.

(Values after PubChem BioAssay (EPA / NIEHS).)
